Source: PubChem BioAssay
12-LOX inh = ALOX12 (human) lipoxygenase inhibition; hit rate 1.1% among 580,000; Potency, µM (doses to about 108 µM), inactives show at the highest dose activity change, negative = inhibition, hits mostly inhibitors; purified 12hLO, xylenol orange hydroperoxide absorbance; also: potency is read from the fitted curve at half-maximal effect
Target sequence (P18054 whole entry, looked up): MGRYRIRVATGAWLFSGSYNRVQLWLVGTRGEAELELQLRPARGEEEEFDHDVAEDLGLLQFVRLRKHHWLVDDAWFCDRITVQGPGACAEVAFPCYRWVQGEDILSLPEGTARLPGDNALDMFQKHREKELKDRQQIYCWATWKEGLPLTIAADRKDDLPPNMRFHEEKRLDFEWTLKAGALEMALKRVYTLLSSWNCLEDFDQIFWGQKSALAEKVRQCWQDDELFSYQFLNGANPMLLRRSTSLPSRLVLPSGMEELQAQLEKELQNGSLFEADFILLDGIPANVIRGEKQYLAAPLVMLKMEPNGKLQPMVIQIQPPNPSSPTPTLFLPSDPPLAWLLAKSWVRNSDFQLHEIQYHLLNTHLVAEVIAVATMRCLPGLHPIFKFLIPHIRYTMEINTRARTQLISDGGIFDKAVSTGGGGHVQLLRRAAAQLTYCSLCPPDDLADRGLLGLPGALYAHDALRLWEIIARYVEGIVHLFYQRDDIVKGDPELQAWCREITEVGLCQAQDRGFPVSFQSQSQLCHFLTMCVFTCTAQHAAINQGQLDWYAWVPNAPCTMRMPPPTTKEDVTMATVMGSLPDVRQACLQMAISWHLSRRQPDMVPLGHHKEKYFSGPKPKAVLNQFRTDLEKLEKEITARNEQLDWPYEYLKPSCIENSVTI
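Purified human 12hLO (150 nM final) in 25 mM Hepes, 0.01% Triton X-100, pH 7.0 was preincubated 15 min at room temperature with compound. Then 40 uM arachidonic acid was added, 30 min. Hydroperoxide was read by Fe-XO absorbance ratio 573/405 nm.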
DT40 TDP1 no CPT = qHTS for Inhibitors of human tyrosyl-DNA phosphodiesterase 1 (TDP1): qHTS in cells in absence of CPT; DT40 Tdp1-/- hTDP1 cells, no CPT, ATP luminescence, 48 h; hit rate 15% among 420,000; Potency, µM (top dose mostly 46.2 µM), for inactives: top-dose activity change, negative = growth inhibition, hits mostly inhibitors; also: potency is read from the fitted curve at half-maximal effect; nearly all actives have a fitted effect of over 55% in size
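Growth kinetics read by CellTiter-Glo luminescence after ≥48 hr at 37 °C. Cells: DT40 Tdp1-/- stably carrying human TDP1, 400 per well, compound exposure in the absence of CPT (DMSO vehicle).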
IL1B secr inh = inhibitors of inflammasome signaling (IL-1 beta secretion) | THP-1 LPS/ATP IL-1B secretion, AlphaLISA, 16 h; active compounds read low | activity change, % at 57.5 µM | hit rate 4.7% among 360,000 | AID 743279; in the data active = activity change below about -50%; inconclusive = mostly about -30% to -49%
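THP-1 cells pretreated 1 hr with compounds (up to 57.5 uM final), then stimulated with LPS (250 ng/mL final) plus ATP (1.25 mM final); secreted IL-1B measured by AlphaLISA after 16 hr, decreased signal indicating inhibition.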
HT1080 IDH1KD tx = kills HT-1080 cells with IDH1 knockdown. HT-1080 IDH1 knockdown viability, ATP luminescence, 48 h. Potency, µM (series often up to 46.1 µM), without a hit: at the top dose activity, negative = toxicity, most hits filed as cytotoxic. hit rate 2% among 360,000;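 also: potency is read from the fitted curve at half-maximal effect; 0% = DMSO wells and -100% = cell-free medium wells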
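Assay cells: HT-1080 with IDH1 knockdown, 750 per well, RPMI/5% FBS. Exposure: 48 h at 37 °C following 2 h pre-incubation. Read: CellTiter-Glo luminescence; fitted concentration-response, curve class assigned.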
HT1080-NT tox = kills 2HG-producing HT-1080-NT fibrosarcoma cells. HT-1080-NT fibrosarcoma viability, CellTiter-Glo ATP luminescence, 48 h. Potency, µM (titrated, usually from 46.1 µM), without a hit: top-dose activity, negative = less viability, actives largely listed as cytotoxic. hit rate 1.6% among 360,000. AID 686970;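 also: NT is the 2HG producing partner of a matched IDH1 knockdown line; potency is read from the fitted curve at half-maximal effect; 0% = DMSO-treated cells and -100% = media-only wells without cells; nearly all actives have a fitted effect of over 55% in size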
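Fibrosarcoma NT cells, 750 per well in 5% FBS RPMI, were exposed to compound for 48 hours. Viability: CellTiter-Glo luminescence.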
DT40 TDP1 CPT = growth inhibition of DT40 Tdp1-/-;hTDP1 cells with camptothecin (screen for TDP1 inhibitors); chicken DT40 Tdp1-/-;hTDP1 cells + 20 nM CPT, ATP luminescence, 48 h; Potency, µM (series often up to 46.2 µM), for the others: top-dose activity change, negative = growth inhibition, usual class: inhibitors; hit rate 12% among 420,000; AID 686979; also: potency is read from the fitted curve at half-maximal effect; nearly all actives have a fitted effect of over 55% in size
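Chicken DT40 Tdp1-/- cells stably complemented with human TDP1 were seeded at 400 cells/well in medium containing 20 nM camptothecin, exposed to pin-transferred compounds, and grown at 37 °C for at least 48 hr. Viability was read as ATP luminescence.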
An asterisk follows results filed as active; ? = inconclusive; . = no result shown; ! = not active in a repeat; [ ] = another dose, or the depositor's remark. The entries come from a sample that favours hits as a whole. Unless noted, calls follow the shape of the dose curve; as a rule, active = well fitted curve in the direction sought with a large enough effect; inconclusive = small, poorly fitted or top-dose-only effect, or another doubt; inactive = no such curve, though single readings can be large; an effect the other way counts as inactive or inconclusive. Unless noted, % is scaled to controls: 0 for no effect and ±100 for the full control effect.

SMILES	12-LOX inh	DT40 TDP1 no CPT	IL1B secr inh	HT1080 IDH1KD tx	HT1080-NT tox	DT40 TDP1 CPT
COc1ccc(CNc2nc(-c3ccco3)nn2S(=O)(=O)c2ccc(C)cc2)cc1OC	-21%	.	.	.	.	.
CCCOc1ccccc1/C=C1\SC(N2CCCCC2)=NC1=O	-7%	5.8µM*	-61*	?	?	?
CCCNc1c(NC(=O)c2ccc(Cl)cc2)c(=O)oc2ccccc12	-12%	.	.	.	.	.
C=CC[C@H](CC(=O)N(CCO)Cc1ccccc1)C(=O)N[C@@H](COC(=O)[C@@H](CC=C)CC(=O)OC(C)(C)C)Cc1c[nH]c2ccccc12	-9%	?	?	?	?	?
Cc1ccc(-c2cc(NC(=O)c3cccc(C)c3)on2)cc1	-23%	-26%	.	.	.	-21%
c1ccc(OCc2nn3c(Cn4nnc5ccccc54)nnc3s2)cc1	?	21µM*	-5	-8%	-4%	16µM*
Clc1ccc(/C=C/c2nc3ccccc3[nH]2)cc1	-13%	?	-13	?	-25%	?
NS(=O)(=O)c1ccc(CNC(=O)c2ccc(Cl)c([N+](=O)[O-])c2)cc1	0%	?	?	7%	1%	?
CC1CCN(CCc2nc3cc(NC(=O)COc4ccc([N+](=O)[O-])cc4)ccc3n2C)CC1	14%	?	-101*	?	-7%	16µM*
Oc1ccc(Cc2ccccc2)cc1	10%	.	.	.	.	.
Cc1ccc(C)n1-c1nc(=S)[nH][nH]1	4.5µM*	-8%	-2	2%	5%	-19%
O=C(c1cc2c(s1)CCCCCC2)N1CCN(S(=O)(=O)c2ccccc2)CC1	-28%	.	.	.	.	.
O=C(NCc1ccnc(OCC(F)(F)F)c1)c1cccs1	21%	.	.	.	.	.
COC(=O)[C@]12CCCCC=C1N(Cc1ccc(Cl)cc1Cl)C(=O)[C@H](CC(=O)NCc1ccc(OC)c(OC)c1)C2	68%	?	-13	13µM*	?	?
Cn1c(SCC(=O)N/N=C/C=C/c2ccco2)nc2ccccc21	-21%	18µM*	0	8%	12%	18µM*
Cc1[nH]nc2c1C(C1CC=CCC1)C(C#N)=C(N)O2 (centres undefined)	?	?	-112*	?	?	21µM*
COC(c1ccccc1)c1nnc(CCC(=O)N(C)CCOc2ccccc2)o1 (centres undefined)	-1%	?	-59*	-8%	-1%	15%
O=C(NCc1ccco1)c1ccc(N2CCCCC2)c([N+](=O)[O-])c1	-14%	-27%	?	0%	-3%	1%
Cc1noc(-c2nc(-c3ccc(N(C)C)cc3)no2)n1	-6%	.	.	.	.	.
COc1ccc(Cl)cc1NC(=O)Cn1c2c(c(=O)n1-c1ccccc1)Cc1cccc(OC)c1O2	-9%	.	.	.	.	.
Cc1cccc[n+]1CCCCCCCCCC[n+]1ccccc1C	14µM*!	3%	34	4%	15%	?
Cc1ccc(C(=O)NC(C2CC2)C2CC2)cn1	58%	.	.	.	.	.
CCCCn1c(CNC(=O)c2cccs2)nc2ccccc21	28%	?	5	-7%	8%	-13%
Cc1ccc(S(=O)(=O)N2[C@@H](c3ccc(Cl)cc3)C(C(=O)O)=C[C@H]2CC2CCCC2)cc1	?	-26%	11	-7%	-2%	?
CCOc1ccccc1C1CC(=O)NC(C)=C1C(=O)OC1CCCCCC1 (centres undefined)	0%	16µM*	.	.	.	21µM*
SMILES	12-LOX inh	DT40 TDP1 no CPT	IL1B secr inh	HT1080 IDH1KD tx	HT1080-NT tox	DT40 TDP1 CPT
Cn1cnnc1CC1CCN(C(=O)c2cc3c([nH]c2=O)CCCC3)CC1	-13%	.	.	.	.	.
O=c1[nH]c2ccc(S(=O)(=O)Nc3c(NC4CCCCC4)c4ccccc4oc3=O)cc2o1	40µM*	.	.	.	.	.
O=C(C[n+]1ccccc1)Nc1ccc(Oc2ccccc2)cc1	-5%	?	?	-17%	-16%	12µM*
COc1ccc(OCCCC(=O)Nc2cc(S(=O)(=O)N3CCCCC3)ccc2C)cc1	7%	?	-7	-28%	-22%	21µM*
CCCCCCN(C(=O)CCl)c1ccccc1	?	10µM*	-67*	?	3.7µM*	16µM*
CN(Cc1cccc(C(F)(F)F)c1)C(=O)C1CCC(=O)N(CC2CCCCC2)C1 (centres undefined)	48%	16µM*	-16	0%	-3%	?
COc1ccc(OCc2nn3c(-c4ccco4)nnc3s2)cc1	4%	?	-5	-3%	-3%	?
CCOCCCn1c(SCC(=O)Nc2ccc(OC)cc2)nc2ccccc2c1=O	-19%	18µM*	-14	-2%	-7%	?
O=C(COC(=O)Cc1ccccc1F)Nc1ccc(SC(F)F)cc1	-24%	-15%	-2	16%	20%	8%
CN1CCN(C(=O)c2ccc(S(=O)(=O)N(C)c3ccccc3)cc2)CC1	14%	0%	-6	11%	13%	-15%
CCCCc1c(-c2ccccc2OC)ncn1Cc1cc(F)cc(F)c1	-6%	.	.	.	.	.
N#CCCn1nc(-c2ccccc2)cc1Nc1ccccc1NC(=O)C(F)(F)F	-1%	-28%	-7	12%	0%	-20%
O=C(OCc1cccnc1)c1ccc(-c2ccccc2)cc1	49%	.	.	.	.	.
COc1ccccc1OCC(=O)Nc1cccc(-c2nnc(-c3ccco3)o2)c1	2%	21µM*	-2	?	-5%	?
O=C1CCCC2=C1C(c1ccncc1)c1c(nc(SCc3ccccc3)[nH]c1=O)N2 (centres undefined)	7%	-16%	-52*	3%	1%	-4%
COc1ccc(CCC(C)NCc2cc(OC)cc(OC)c2)cc1 (centres undefined)	?	?	-17	-3%	1%	?
COc1ccc(/C=N/NC(=O)c2cccnc2)cc1COc1ccc([N+](=O)[O-])c(C)c1	178%	4.1µM*	.	2.1µM*	2.6µM*	3.7µM*
CCOC(=O)c1cccc(NC(=O)N2CC[C@@H](CC(=O)NCCOC)[C@@H](CC)C2)c1	-36%[176 µM]	.	.	.	.	.
